Test results from PubChem BioAssay (Tox21).
“And” between values parts separate entries of the source, which are not always exact repeats. Equal entries are not always repeated. Results filed as inconclusive are left out. The source made the active and inactive calls. Unless noted, calls come from the whole dose curve; as a rule, active = well fitted curve in the direction sought with a large enough effect in the repeat runs; inconclusive = weak or mixed curves; inactive = no such curve, though single readings can be large; an effect the other way counts as inactive or inconclusive.

Legend:
[1] = qHTS assay to identify small molecule antagonists of the estrogen receptor alpha (ER-alpha) signaling pathway using the BG1 cell line in the presence of 0.1 nM 17-beta-estradiol - cell viability counter screen (AID 1259241); note: nearly all actives have a fitted effect of over 40% in size; note: potency is the fitted concentration of half-maximal effect
Outline: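 CellTiter-Fluor read (30 min, 37C) on ER-alpha/ERE-luc VM7Luc4E2 cells; 22 hr compound treatment; agonist 0.1 nM E2 final; same-well multiplex.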

[2] = qHTS assay to identify small molecule antagonists of the androgen receptor (AR) signaling pathway using the MDA cell line in the presence of 0.5 nM R1881 - cell viability counter screen (AID 1259242); note: nearly all actives have a fitted effect of over 45% in size; note: potency is the fitted concentration of half-maximal effect
Outline: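 Counter screen for cytotoxicity run in the same wells as the AR antagonist reporter screen: MDA-kb2 cells were treated 16 hr with test compounds and 0.5 nM R1881, then live-cell protease activity was measured by fluorescence.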

[3] = target: Estrogen receptor (Homo sapiens) (UniProt P03372); assay: qHTS assay to identify small molecule antagonists of the estrogen receptor alpha (ER-alpha) signaling pathway using the BG1 cell line in the presence of 0.1 nM 17-beta-estradiol (AID 1259244); note: nearly all actives have a fitted effect of over 50% in size; note: potency is the fitted concentration of half-maximal effect
Outline: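 Cells: VM7Luc4E2, endogenous ER-alpha, 4x ERE-luc stable. Pre-culture 5 d, phenol red-free, charcoal-stripped FBS. Plated 24 h, compound + E2 0.1 nM final, 22 h 37C/5% CO2. Readout ONE-Glo luminescence.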

[4] = qHTS assay to identify small molecule phospholipidosis (PLD) inducers (AID 1259344; active = well fitted curve in the direction sought with a large enough effect; an effect the other way counts as inactive or inconclusive)
Outline: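 Fluorescent phospholipid staining (LipidTOX Red) measured by automated microscopy in fixed HepG2 cells after 24 h treatment; nuclei counterstained with Hoechst 33342; amiodarone as reference inducer.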

[5] = qHTS assay to identify small molecule HDAC inhibitors (AID 1259364); note: nearly all actives have a fitted effect of over 45% in size; note: potency is the fitted concentration of half-maximal effect
Outline: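 Luminescence from a cell-permeant luminogenic class I/II HDAC substrate reports endogenous deacetylase activity in intact HCT-116 cells treated with compounds for 2 h.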

[6] = qHTS assay to identify small molecule HDAC inhibitors - cell viability counter screen (AID 1259365); note: nearly all actives have a fitted effect of over 50% in size; note: potency is the fitted concentration of half-maximal effect
Outline: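 To flag cytotoxic hits, 1,500 wild-type HCT-116 cells per well, plated the day before, receive test compounds for 2hr at 37 C before CellTiter-Glo reagent and a luminescence read.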

[7] = qHTS assay to identify small molecule agonists of the sonic hedgehog signaling (Shh) pathway - cell viability counter screen (AID 1259366); note: nearly all actives have a fitted effect of over 50% in size; note: potency is the fitted concentration of half-maximal effect
Outline: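 Fluorescence from CellTiter-Fluor reports live cells in this counter screen. NIH/3T3-derived Gli1-Luc reporter cells receive test compounds for 24hr at 37C; reagent goes in at 23hr.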

[8] = qHTS assay to identify small molecule antagonists of the sonic hedgehog signaling (Shh) pathway - cell viability counter screen (AID 1259367); note: nearly all actives have a fitted effect of over 55% in size; note: potency is the fitted concentration of half-maximal effect
Outline: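 Using CellTiter-Fluor, viability of Gli1-Luc reporter 3T3 cells is read by fluorescence in the wells used for the Shh luciferase assay. Treatment lasts 23 hr with conditioned medium, then reagent 1 hr at 37C.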

[9] = qHTS assay to identify small molecule agonists of the sonic hedgehog signaling (Shh) pathway (AID 1259368; calls by dose curve;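 note: NIH/3T3-derived 3T3Gli1-Luc cells carrying a stable Gli1-driven firefly luciferase reporter; series mostly up to about 92 µM; nearly all actives have a fitted effect of over 15% in size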)
Outline: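 3T3Gli1-Luc (NIH/3T3 clone, stable Gli1-Luc); 4 hr pre-incubation, then cpd in DMSO 24 hr, 37 C/5% CO2; luciferase reagent 30 min RT; luminescence.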

[10] = qHTS assay to identify small molecule antagonists of the sonic hedgehog signaling (Shh) pathway (AID 1259369; calls by dose curve; note: nearly all actives have a fitted effect of over 45% in size; note: potency is the fitted concentration of half-maximal effect)
Outline: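 3T3Gli1-Luc, conditioned-medium-stimulated, 24hr cpd, 37C/5% CO2; Gli1-driven firefly Luc luminescence after 30min RT with luciferase reagent. Cells plated 4hr before cpd.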

[11] = target: Estrogen receptor beta (Homo sapiens) (UniProt Q92731); assay: qHTS assay to identify small molecule agonists of the estrogen receptor beta (ER-beta) signaling pathway (AID 1259377; active = well fitted activation curve with a large enough effect in the signal ratio in the repeat runs, not every such curve was filed as active; the % refers to the signal ratio)
Outline: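 Screening used GripTite ER-beta-UAS-bla cells held in 2% charcoal-stripped FBS medium. After overnight (16 hr) compound incubation at 37C, beta-lactamase activity was detected with a FRET substrate by fluorescence.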

[12] = target: Estrogen receptor beta (Homo sapiens) (UniProt Q92731); assay: qHTS assay to identify small molecule antagonists of the estrogen receptor beta (ER-beta) signaling pathway (AID 1259378; active = well fitted inhibition curve with a large enough effect in the signal ratio in the repeat runs, not every such curve was filed as active; the % refers to the signal ratio; note: potency is the fitted concentration of half-maximal effect)
Outline: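 Antagonist mode: compounds added to beta-lactamase reporter HEK293T ER-beta-UAS cells stimulated with E2 (1nM final), 16 hr at 37C. LiveBLAzer B/G FRET substrate, 2 hours room temperature, fluorescence read-out.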

[13] = qHTS assay to identify small molecule agonists of the androgen receptor (AR) signaling pathway in the presence of an antagonist - cell viability counter screen (AID 1259379); note: nearly all actives have a fitted effect of over 25% in size; note: potency is the fitted concentration of half-maximal effect
Outline: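 Cells: MDA-kb2 (MMTV-luc, AR and GR elements), 3,000/well, 5 hr settle. Added: nilutamide 3.0uM final, then compounds (15 conc.). Incubation: 16 hr, 37C, no CO2. Read-out: CellTiter-Fluor, 1 hr, fluorescence.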

[14] = qHTS assay to identify small molecule agonists of the estrogen receptor beta (ER-beta) signaling pathway - cell viability counter screen (AID 1259380); note: nearly all actives have a fitted effect of over 30% in size; note: potency is the fitted concentration of half-maximal effect
Outline: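 HEK293T ER-beta-UAS-bla; 2% CS-FBS; 6 hr pre-plate, 16 hr cpd at 37C/5% CO2; LiveBLAzer read first, then CellTiter-Glo 30 min RT, luminescence.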

[15] = qHTS assay to identify small molecule antagonists of the estrogen receptor beta (ER-beta) signaling pathway - cell viability counter screen (AID 1259382); note: nearly all actives have a fitted effect of over 55% in size; note: potency is the fitted concentration of half-maximal effect
Outline: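 Cells: ER-beta-UAS-bla HEK293T, 2,000/well, 2% CS-FBS, 6 hr settle. Cpd + E2 (1nM final), 16 hr, 37C/5% CO2. Bla FRET substrate 2 hr RT, then CellTiter-Glo 30 min RT, luminescence.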

[16] = target: Estrogen receptor (Homo sapiens) (UniProt P03372); assay: qHTS assay to identify small molecule agonists of the estrogen receptor alpha (ER-alpha) signaling pathway in the presence of an antagonist (AID 1259383; calls by dose curve; note: top concentration of the series differs between compounds; nearly all actives have a fitted effect of over 15% in size)
Outline: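 VM7Luc4E2, endog. ER-alpha + 4×ERE-luc; charcoal-stripped FBS, phenol red-free, 5 d; 24hr plating; +10.0nM ICI-182,780 (final); cpds 15 conc, 22hr, 37C/5% CO2; ONE-Glo luminescence.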

[17] = qHTS assay to identify small molecule agonists or antagonists of the thyroid stimulating hormone receptor (TSHR) signaling pathway - wild type cell line counter screen (AID 1259384; calls by dose curve)
Outline: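 Counter screen in untransfected Hek293: compounds (15-point titration, triplicate) plus phosphodiesterase inhibitor Ro20-1724 added after 18 h plating; 30 min RT. Intracellular cAMP via competitive d2/cryptate immunoassay, 1 h incubation.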

[18] = target: Thyrotropin receptor (Homo sapiens) (UniProt P16473); assay: qHTS assay to identify small molecule antagonists of the thyroid stimulating hormone receptor (TSHR) signaling pathway (AID 1259385; calls by dose curve; note: nearly all actives have a fitted effect of over 20% in size)
Outline: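 Antagonist mode: compound-treated TSHR-expressing HEK293 cells were stimulated with 1.5 ng/mL TSH (final) in presence of Ro20-1724 for 30 min at RT. HTRF cAMP detection after 1 h; each compound tested at 15 concentrations, triplicate.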

[19] = target: Androgen receptor (Homo sapiens) (UniProt P10275); assay: qHTS assay to identify small molecule antagonists of the androgen receptor (AR) signaling pathway using the MDA cell line in the presence of 0.5 nM R1881 (AID 1259243); note: nearly all actives have a fitted effect of over 50% in size; note: potency is the fitted concentration of half-maximal effect
Outline: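 Luciferase luminescence is the read-out: compounds are tested for suppressing 0.5 nM R1881-driven MMTV reporter activity in MDA-kb2 cells after 16 hr at 37C.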

[20] = target: Androgen receptor (Homo sapiens) (UniProt P10275); assay: qHTS assay to identify small molecule agonists of the androgen receptor (AR) signaling pathway in the presence of an antagonist (AID 1259381; calls by dose curve; note: nearly all actives have a fitted effect of over 15% in size)
Outline: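 MDA-kb2 cells, 3,000/well, rested 5hr at 37C/0% CO2 → nilutamide 3.0uM final or buffer → compounds, 15 conc. → 16hr at 37C → ONE-Glo, 30min RT → luminescence.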

Measured: Potency

Sequence of Estrogen receptor beta (Homo sapiens) (Q92731 whole entry, looked up): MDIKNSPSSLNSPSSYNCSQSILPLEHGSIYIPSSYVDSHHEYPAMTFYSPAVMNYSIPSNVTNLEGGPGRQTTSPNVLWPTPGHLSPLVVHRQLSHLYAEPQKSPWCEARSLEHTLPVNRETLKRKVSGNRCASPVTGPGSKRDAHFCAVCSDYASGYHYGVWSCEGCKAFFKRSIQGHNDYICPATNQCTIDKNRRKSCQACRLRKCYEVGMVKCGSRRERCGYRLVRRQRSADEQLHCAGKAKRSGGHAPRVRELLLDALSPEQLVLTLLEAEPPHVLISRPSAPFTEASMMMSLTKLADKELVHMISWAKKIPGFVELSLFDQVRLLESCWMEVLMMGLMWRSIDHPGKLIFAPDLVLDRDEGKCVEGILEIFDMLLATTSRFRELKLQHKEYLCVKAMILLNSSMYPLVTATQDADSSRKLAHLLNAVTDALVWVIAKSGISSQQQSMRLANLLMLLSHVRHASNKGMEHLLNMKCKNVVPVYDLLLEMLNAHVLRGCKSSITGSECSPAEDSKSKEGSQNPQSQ
Sequence of Estrogen receptor (Homo sapiens) (P03372 whole entry, looked up): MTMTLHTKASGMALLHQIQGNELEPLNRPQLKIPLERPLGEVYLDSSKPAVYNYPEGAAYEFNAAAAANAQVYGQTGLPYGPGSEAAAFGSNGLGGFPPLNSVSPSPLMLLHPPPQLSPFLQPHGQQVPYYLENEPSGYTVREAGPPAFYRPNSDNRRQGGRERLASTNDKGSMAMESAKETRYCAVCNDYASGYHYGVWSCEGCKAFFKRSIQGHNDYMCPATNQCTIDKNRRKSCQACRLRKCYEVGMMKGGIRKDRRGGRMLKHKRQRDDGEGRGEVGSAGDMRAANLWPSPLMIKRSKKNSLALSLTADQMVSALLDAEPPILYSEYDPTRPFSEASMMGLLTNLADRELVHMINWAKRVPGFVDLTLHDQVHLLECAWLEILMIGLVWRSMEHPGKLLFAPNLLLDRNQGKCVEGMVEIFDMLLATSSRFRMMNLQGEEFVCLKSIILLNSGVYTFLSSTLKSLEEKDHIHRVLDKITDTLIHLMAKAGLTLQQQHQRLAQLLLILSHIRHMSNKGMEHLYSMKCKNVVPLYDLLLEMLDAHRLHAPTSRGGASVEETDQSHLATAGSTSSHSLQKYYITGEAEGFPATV
Sequence of Thyrotropin receptor (Homo sapiens) (P16473 whole entry, looked up): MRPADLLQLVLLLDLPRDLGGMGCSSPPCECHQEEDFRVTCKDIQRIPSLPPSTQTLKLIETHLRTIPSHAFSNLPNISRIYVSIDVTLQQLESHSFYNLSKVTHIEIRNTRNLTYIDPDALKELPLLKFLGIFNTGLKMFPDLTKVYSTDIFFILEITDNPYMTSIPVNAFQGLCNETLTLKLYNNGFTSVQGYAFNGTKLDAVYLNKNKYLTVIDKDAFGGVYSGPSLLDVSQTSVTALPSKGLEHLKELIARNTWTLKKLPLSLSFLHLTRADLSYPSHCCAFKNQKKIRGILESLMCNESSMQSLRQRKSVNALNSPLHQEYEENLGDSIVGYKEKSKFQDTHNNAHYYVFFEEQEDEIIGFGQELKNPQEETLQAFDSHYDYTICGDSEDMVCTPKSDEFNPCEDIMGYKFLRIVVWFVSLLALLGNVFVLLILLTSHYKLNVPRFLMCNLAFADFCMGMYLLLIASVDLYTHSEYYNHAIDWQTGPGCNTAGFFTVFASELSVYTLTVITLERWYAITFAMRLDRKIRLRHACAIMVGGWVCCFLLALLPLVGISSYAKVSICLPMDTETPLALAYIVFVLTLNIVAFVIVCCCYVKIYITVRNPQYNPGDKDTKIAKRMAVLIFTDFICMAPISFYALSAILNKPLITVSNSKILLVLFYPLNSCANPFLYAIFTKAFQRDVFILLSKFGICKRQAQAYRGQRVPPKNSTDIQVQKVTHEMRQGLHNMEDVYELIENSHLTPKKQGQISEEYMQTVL
Sequence of Androgen receptor (Homo sapiens) (P10275 whole entry, looked up): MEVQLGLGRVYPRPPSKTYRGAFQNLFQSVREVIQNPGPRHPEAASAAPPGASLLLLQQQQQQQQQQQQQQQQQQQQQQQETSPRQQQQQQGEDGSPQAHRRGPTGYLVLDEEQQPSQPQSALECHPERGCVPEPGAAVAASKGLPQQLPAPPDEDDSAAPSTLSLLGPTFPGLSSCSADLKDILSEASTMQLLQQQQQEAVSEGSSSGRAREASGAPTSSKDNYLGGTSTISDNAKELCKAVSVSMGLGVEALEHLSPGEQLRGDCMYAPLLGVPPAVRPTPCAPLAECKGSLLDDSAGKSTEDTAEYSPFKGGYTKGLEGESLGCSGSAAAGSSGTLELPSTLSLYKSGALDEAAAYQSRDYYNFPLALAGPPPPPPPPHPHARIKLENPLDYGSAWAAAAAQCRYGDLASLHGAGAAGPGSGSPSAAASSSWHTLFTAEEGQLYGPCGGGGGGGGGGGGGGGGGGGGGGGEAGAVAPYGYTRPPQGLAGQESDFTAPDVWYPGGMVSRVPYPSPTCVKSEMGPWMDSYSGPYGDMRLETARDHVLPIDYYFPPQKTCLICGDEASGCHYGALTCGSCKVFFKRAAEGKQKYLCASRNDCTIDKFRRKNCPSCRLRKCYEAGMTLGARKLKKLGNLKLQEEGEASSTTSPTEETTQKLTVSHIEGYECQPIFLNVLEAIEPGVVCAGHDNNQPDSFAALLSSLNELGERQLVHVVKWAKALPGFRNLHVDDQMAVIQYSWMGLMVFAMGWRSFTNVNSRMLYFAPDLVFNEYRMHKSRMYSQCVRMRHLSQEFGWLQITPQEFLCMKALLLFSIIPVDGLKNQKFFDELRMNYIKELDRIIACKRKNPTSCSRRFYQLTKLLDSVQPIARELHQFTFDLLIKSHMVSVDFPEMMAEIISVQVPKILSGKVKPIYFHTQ

Cc1c(C)c2c(c(C)c1O)CC[C@@](C)(CCC[C@H](C)CCC[C@H](C)CCCC(C)C)O2
not listed: [19] | [20]
inactive: all other assays above

CC(=O)OCC=C(C)C
not listed: [4] | [8] | [20]
inactive: all other assays above

c1ccsc1
not listed: [4] | [11] | [12] | [20]
inactive: all other assays above

O=C1CCc2cc(OCCCCc3nnnn3C3CCCCC3)ccc2N1
active: [3] 21.1 µM | [10] 10.6 µM
not listed: [11] | [12] | [19] | [20]
inactive: all other assays above

NC(=O)c1cccc([N+](=O)[O-])c1
not listed: [4] | [14] | [20]
inactive: all other assays above

Cc1cccc(C)c1NC(=O)c1ccc(N)cc1
not listed: [4] | [11] | [14] | [20]
inactive: all other assays above

CCCCCCCCCCOC(=O)c1ccccc1C(=O)OCCCCCCCC
not listed: [4] | [14]
inactive: all other assays above

COc1c(C)c2c(c(O)c1C/C=C(\C)CCC(=O)OCCN1CCOCC1)C(=O)OC2
active: [14] 335 nM
not listed: [5] | [12] | [15] | [20]
inactive: all other assays above

CCCCCCOC(=O)C(C)CC (configuration not stated)
not listed: [4] | [8] | [11] | [12] | [14] | [20]
inactive: all other assays above

CN(C)c1ccc(C(=C2C=CC(=[N+](C)C)C=C2)c2ccc(N(C)C)cc2)cc1
inactive: [4] | [9] | [11] | [16]
active: [1] 8.59 µM and 6.86 µM and 5.31 µM | [2] 7.66 µM and 6.86 µM and 3.35 µM | [19] 1.53 µM and 3.44 µM and 1.88 µM | [3] 1.71 µM and 3.86 µM and 3.35 µM | [5] 9.64 µM and 8.63 µM and 11.9 µM | [6] 13.6 µM and 27.3 µM and 11.9 µM | [7] 9.64 µM and 30.6 µM and 13.3 µM | [8] 9.64 µM and 30.6 µM and 10.6 µM | [10] 1.53 µM and 864 nM and 3.35 µM | [12] 27.2 µM and 37.6 µM | [13] 4.31 µM and 13.7 µM and 3.35 µM | [14] 10.8 µM and 27.3 µM and 13.3 µM | [15] 21.6 µM and 27.3 µM and 13.3 µM

FC(F)(F)c1cccc(Cl)c1
not listed: [4] | [20]
inactive: all other assays above

Cc1c(C)c2c(c(C)c1OC(=O)c1cccnc1)CC[C@@](C)(CCC[C@H](C)CCC[C@H](C)CCCC(C)C)O2
not listed: [11] | [12] | [14] | [19] | [20]
inactive: all other assays above

Clc1sc(Cl)c(Cl)c1Cl
not listed: [4] | [20]
inactive: all other assays above

Nc1ccc(C(=O)O)c(O)c1
not listed: [3] | [8] | [11] | [12] | [13] | [14] | [16]
inactive: all other assays above

CCOc1ccc2ccccc2c1C(=O)N[C@@H]1C(=O)N2[C@@H]1SC(C)(C)[C@@H]2C(=O)O
not listed: [11] | [12] | [14] | [20]
inactive: all other assays above

ClCCl
not listed: [4] | [5] | [11] | [12] | [14] | [17] | [18]
inactive: all other assays above

O=C(O)Cc1ccccc1Nc1c(Cl)cccc1Cl
active: [14] 13700 nM
not listed: [11] | [15]
inactive: all other assays above

CC(C)(C)NSc1nc2ccccc2s1
not listed: [4] | [8] | [14] | [20]
inactive: all other assays above

CCCCCCCCCCCCOCCOCCOCCOCCOCCOCCOCCOCCOCCO
active: [1] 13.3 µM | [2] 21.1 µM | [3] 6.68 µM | [10] 7.5 µM | [12] 8.41 µM | [14] 26600 nM | [15] 29.8 µM
not listed: [11] | [13] | [19] | [20]
inactive: all other assays above

CC(CO)Oc1ccccc1 (configuration not stated)
not listed: [4] | [5] | [11] | [20]
inactive: all other assays above

Nc1cc(Cl)c(O)c(Cl)c1
inactive: [1] | [2] | [19] | [3] | [6] | [9] | [13] | [14] | [15] | [16]

O=c1[nH]c(=O)n([C@H]2C[C@H](O)[C@@H](CO)O2)cc1F
active: [14] 150 nM
not listed: [11] | [12] | [15] | [19] | [20]
inactive: all other assays above

CC1(C)[C@@H](O)CC[C@]2(C)[C@H]3C(=O)C=C4[C@@H]5C[C@@](C)(C(=O)O)CC[C@]5(C)CC[C@@]4(C)[C@]3(C)CC[C@@H]12
not listed: [7] | [12] | [13] | [14] | [18] | [20]
inactive: all other assays above

Cc1cc(=O)oc2cc(O)cc(O)c12
active: [10] 21.8 µM
not listed: [3] | [4] | [5] | [6] | [7] | [11] | [12] | [18]
inactive: all other assays above

CN(C)Cc1ccccc1O
not listed: [4] | [20]
inactive: all other assays above

NC(=S)NC(N)=S
not listed: [4] | [11] | [12] | [14] | [20]
inactive: all other assays above

CCCc1ccc(OCC(=O)N2CCN(C(=O)COc3ccc(CCC)cc3OC)CC2)c(OC)c1
inactive: [1] | [2] | [5] | [6] | [7] | [9] | [15] | [16] | [17] | [18]
active: [19] 26.6 µM | [3] 29.8 µM

O=C(/C=C/c1ccccc1)OC/C=C/c1ccccc1
not listed: [4] | [11] | [20]
inactive: all other assays above
